# An excerpt weighted towards active compounds, which were near 12% of everything screened.
# JMJD2A Tudor: blocks the human JMJD2A Tudor domain; Potency, µM (top dose mostly 114 µM), most hits filed as inhibitors; AlphaScreen JMJD2A-Tudor / H3K4me3 peptide binding; AID 504339; hit rate 4.4% among 390,000; O75164; also: nearly all actives have a fitted effect of over 50% in size
# BAZ2B block: blocks human BAZ2B; AlphaScreen BAZ2B-H3K14Ac peptide displacement; Q9UIF8; hit rate 4.4% among 360,000; AID 504333; Potency, µM (doses to about 114 µM), actives largely listed as inhibitors; also: nearly all actives have a fitted effect of over 60% in size
#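 AlphaScreen displacement: compounds (up to 110uM) incubated 30 min at room temperature with a preformed 50 nM BAZ2B/50 nM biotinylated H3K14Ac peptide complex in PBS pH 7.4 with Tween-20. Donor and acceptor beads at 10 ug/mL final added, 20 min light-protected before reading.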
# PLK1 PBD inh: inhibitors of human PLK1 polo-box domain binding | P53350 | Plk1 PBD binding of FITC phosphopeptide, fluorescence polarization | Potency, µM, most hits filed as inhibitors | hit rate 2.8% among 360,000; also: series mostly up to about 57 µM; nearly all actives have a fitted effect of over 65% in size
# PI5P4K alpha inh: PI5P4K alpha (human) kinase inhibition; P48426; PI5P4Kalpha enzyme, ADP-Glo luminescence, 60 min; hits give low values; max response, %; hit rate 1.2% among 330,000; active = max response of -50% or lower; inconclusive = between -30% and -50%; inactive = -30% or higher; also: value at the top dose of about 77 µM
# Target sequence (P48426 whole entry, looked up): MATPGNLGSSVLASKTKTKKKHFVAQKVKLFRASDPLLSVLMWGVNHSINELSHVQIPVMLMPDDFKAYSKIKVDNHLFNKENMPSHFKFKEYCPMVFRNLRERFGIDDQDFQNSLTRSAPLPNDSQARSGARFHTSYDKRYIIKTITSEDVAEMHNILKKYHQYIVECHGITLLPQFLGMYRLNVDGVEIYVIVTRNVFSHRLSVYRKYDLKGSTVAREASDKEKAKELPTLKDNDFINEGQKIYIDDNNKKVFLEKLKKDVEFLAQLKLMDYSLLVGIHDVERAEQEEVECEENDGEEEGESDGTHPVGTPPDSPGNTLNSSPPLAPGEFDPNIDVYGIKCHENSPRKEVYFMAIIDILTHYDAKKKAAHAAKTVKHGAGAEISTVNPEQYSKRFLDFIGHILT
#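 Human PI5P4Kalpha with substrate in 0.038 M HEPES pH 7.4, 0.28 mM EGTA, 0.1% CHAPS, 5% DMSO; reaction started with 5 microM ATP (final), 60 min at room temperature. ADP formed read by ADP-Glo luminescence.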
# HP1b binding inh: inhibitors of HP1-beta chromodomain binding to methylated histone tails | AlphaScreen HP1-beta / biotin-H3K9me3 peptide binding | Potency, µM (top dose mostly 114 µM), most hits filed as inhibitors | hit rate 0.56% among 390,000 | P83916; also: nearly all actives have a fitted effect of over 70% in size
#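 HP1-beta protein (50 nM final) preincubated 30 min at room temperature with biotinylated H3(1-18)K9me3 peptide (50 nM) in PBS pH 7.4, 0.01% Tween-20, then compound added for 30 min. AlphaScreen streptavidin donor/nickel chelate acceptor beads (10 ug/mL final), 30 min dark, luminescence read.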
# G9a block: blocks human histone lysine methyltransferase G9a; Q96KQ7; G9a H3K9 monomethylation, AlphaScreen, 2 h; Potency, µM (top dose mostly 102 µM), most hits filed as inhibitors; hit rate 8.8% among 350,000; AID 504332; also: nearly all actives have a fitted effect of over 75% in size
# Target sequence (Q96KQ7 913-1193 limits assumed): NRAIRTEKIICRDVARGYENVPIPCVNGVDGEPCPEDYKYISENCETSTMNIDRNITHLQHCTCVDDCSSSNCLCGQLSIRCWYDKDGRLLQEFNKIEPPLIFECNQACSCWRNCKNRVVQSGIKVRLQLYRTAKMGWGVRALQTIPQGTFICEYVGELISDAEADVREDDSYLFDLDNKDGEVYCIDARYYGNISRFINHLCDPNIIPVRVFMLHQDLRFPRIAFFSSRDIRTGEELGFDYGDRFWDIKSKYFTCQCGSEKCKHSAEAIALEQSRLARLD
#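 G9a (20 nM) was preincubated 15 min with compound, then reacted 2 h at room temperature with 500 nM biotin-H3K9 peptide and 20 µM SAM. Monomethyl-H3K9 detected by AlphaScreen using anti-H3K9me1 antibody.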
# Hits are given with their value; – = inactive; ? = inconclusive; · = no result shown; [ ] = remark or other dose. Unless noted, calls follow the shape of the dose curve; as a rule, active = well fitted curve in the direction sought with a large enough effect; inconclusive = small, poorly fitted or top-dose-only effect, or another doubt; inactive = no such curve, though single readings can be large; an effect the other way counts as inactive or inconclusive.
SMILES,JMJD2A Tudor,BAZ2B block,PLK1 PBD inh,PI5P4K alpha inh,HP1b binding inh,G9a block
C[C@@H]1CN([C@@H](C)CO)C(=O)CCCn2cc(nn2)CO[C@H]1CN(C)C(=O)c1cc(-c2ccccc2)on1,·,·,–,–,·,·
CCCCCNC(=O)c1ccc2c(=O)n(CCc3ccccc3)c(=O)[nH]c2c1,–,–,·,·,–,–
O=C(Nc1ccc(Cl)cc1)c1ccc(CN2CCc3ccccc3C2)cc1,–,–,–,–,–,–
C/C(=N/NC(=O)c1ccccn1)c1c[nH]c2ccccc12,–,50.1µM,–,–,–,?
CCN1C(=O)[C@H]2[C@@H](c3ccc(-c4cccc(Cl)c4)cc3)N[C@@](Cc3ccccc3)(C(=O)OC)[C@H]2C1=O,–,–,–,–,–,–[2.33 µM]
CCOc1ccc(-n2c(-c3ccc(Br)cc3)c[n+]3c2CCCCC3)cc1,–,·,–,–,–,1.1µM
CCOC(=O)c1c(N2C(=O)Nc3ccccc3N2O)n[nH]c1-c1cccc(OC)c1,–,–,–,-52,–,–
COc1ccccc1NC(=O)c1nnn(-c2ccc(F)cc2)c1C,–,–,·,·,–,–
CCNC(=O)C1(C)CCCN(C(=O)c2sccc2C)C1 (stereo not drawn),·,·,–,–,·,·
O=C(O)c1cccnc1SCc1cccc(Cl)c1,–,–,–,–,–,–
Oc1ccccc1/C=N/Nc1cccc2cccnc12,–,–,–,·,–,–[0.0925 µM]
CCOc1ccccc1OCC(=O)Nc1cc(S(=O)(=O)N2CCCCC2)ccc1N1CCN(CC)CC1,–,–,–,–,–,3.5µM
O=C(CC1C(=O)NCCN1Cc1ccc(-c2ccccc2)cc1)NCc1ccccc1 (stereo not drawn),–,?,–,–,–,?
CCCOc1ccc(C(=O)NNC(=S)NC(=O)c2ccccc2)cc1,?,–,–,–,–,?
CCN(CC)c1ccc(NC(=O)CN2C(=O)c3cccnc3Oc3ccccc32)c(C)c1,?,?,·,·,–,8.91µM
CSc1nnc2c3ccccc3c3ccccc3c2n1,?,–,21µM,–,?,·
CC1CCN(S(=O)(=O)c2cc(C(=O)NC3(C)CCS(=O)(=O)C3)ccc2Br)CC1 (stereo not drawn),–,–,–,–,–,–
Cc1cccc(N2C(S)=C(C#N)C(=O)NC2c2cccs2)c1 (stereo not drawn),–,–,?,–,–,40µM
CCOC(=O)Nc1cc2c(c(N)n1)N=C(c1ccccc1)CN2,–,·,–,-68,–,·
COc1ccc(C(=O)Oc2c(OC)cc(C(=S)N3CCOCC3)cc2OC)cc1,–,–,–,–,–,45µM
O=C(CN1C(=O)S/C(=C\c2ccc(Cl)cc2)C1=O)NC1C=CS(=O)(=O)C1 (stereo not drawn),20µM,–,19µM,–,–,–
CCNC(=O)NCc1cccc(Cl)c1,·,·,·,·,·,–[12.7 µM]
COc1cc(C(=S)N2CCOCC2)cc(OC)c1O,–,–,?,–,–,·
Cc1ccc(C2CC2c2n[nH]c(=S)n2-c2ccc(Cl)cc2)cc1 (stereo not drawn),–,–,–,·,–,22µM
O=[N+]([O-])c1cccc(/C=N\N=C2c3ccccc3-c3ccccc32)c1O,?,–,?,-54,?,?
SMILES,JMJD2A Tudor,BAZ2B block,PLK1 PBD inh,PI5P4K alpha inh,HP1b binding inh,G9a block
COc1ccc(N2CCN(C3(c4ccccc4)C(=O)c4ccccc4C3=O)CC2)cc1,8.9µM,7.1µM,·,·,13µM,8.9µM
O=CNn1cnc2c(oc3nc(-c4ccccc4)cc(-c4ccco4)c32)c1=O,?,–,?,–,?,50µM
CN(C)CCCn1c(=S)[nH]c2sc3c(c2c1=O)CCCC3,22µM,?,19µM,?,?,7.9µM
Cc1ccc(NC(=O)CCNS(=O)(=O)c2ccc3[nH]c(=O)oc3c2)cc1N(C)C,–,–,–,–,–,–
CC(=O)NS(=O)(=O)c1ccc(Nc2ccc([N+](=O)[O-])c3nonc23)cc1,–,50µM,–,?,–,–
CCn1ncc(CNC(=O)CCCSc2nc(-c3ccco3)cc(C(F)(F)F)n2)c1C,–,–,–,–,–,15.8µM
COc1ccc(N(Cc2cccs2)C(=O)c2ccccc2C)cc1,–,–,·,·,–,–
CC(=O)Nc1ccc(Sc2ccccc2C(=O)Nc2ccc(F)cc2)cn1,?,–,19µM,–,?,?
Cn1c2ccccc2c(=O)c2ccc(C#CC3(N)CCCCC3)cc21,–,–,–,–,–,40µM
Cc1cc(/C=N/NC(N)=S)c(O)c(/C=N/NC(N)=S)c1,13µM,3.2µM,?,-64,–,–
OCC1(CO)COC2(CCCC2)N1,15.8µM,–,–,·,–,–[12.7 µM]
CN1CCN(S(=O)(=O)c2cccc([N+](=O)[O-])c2)CC1,–,·,–,·,–,·
CCN(CC)N=Nc1[nH]nc2nc(C)cc(C)c12,–[11.4 µM],–,8.44µM,–,–,·
CCC(c1ccccc1)c1noc(CCN(CC)CC)n1 (stereo not drawn),·,·,–,–,·,·
CCCN(CC(=O)Nc1ccccc1C)C(=O)c1ccc(N2CCCCC2)c([N+](=O)[O-])c1,?,?,–,–,–,50µM
COc1cc(Cl)c(C)cc1NC(=O)c1nn(C)c2c1CSc1ccccc1-2,–,–,·,·,–,–
COc1ccc(Cn2cc(S(=O)(=O)c3ccc(C)cc3)c(=O)c3cc(F)ccc32)cc1,–,–,·,·,–,?
CCN(CC(=O)Nc1c(F)cccc1F)C(=O)c1cc([N+](=O)[O-])ccc1N1CCCCC1,–,–,–,–,–,14µM
CCCOc1ccc(-c2nn(-c3ccccc3)cc2/C=C2\SC(N)=NC2=O)cc1,–,–,–,–,–,–
O=C(O)c1cc(N/N=C/c2ccc(OCc3ccccc3)cc2)ccc1Cl,–,?,–,–,–,22µM
CC(=O)c1ccc(NC(=O)C(C)O/N=C(\N)c2ccccc2)cc1 (stereo not drawn),–,·,–,–,–,·
CCOC(=O)c1ccc(N2C(=O)CC(NC3CCN(C(=O)c4cccc(Cl)c4)CC3)C2=O)cc1 (stereo not drawn),–,–,–,–,–,16µM
S=C(NCCCN1CCOCC1)N1CCN(c2nc(-c3ccccc3)cs2)CC1,?,?,–,–,–,56µM
CC(=NNc1nc2ccccc2s1)c1ncccn1,45µM,·,–,–,–,·
CCOC(=O)CCCCCC(=O)Nc1ccc2c(c1)CC(=O)N([C@H](C)CO)C[C@H](C)[C@H](CN(C)S(=O)(=O)c1ccc(OC)cc1)O2,–,·,–,–,–,·
SMILES,JMJD2A Tudor,BAZ2B block,PLK1 PBD inh,PI5P4K alpha inh,HP1b binding inh,G9a block
CCOC(=O)c1cnc2ccccc2c1Nc1ccc(C(=O)O)cc1,–,–,–,–,–,?
CN(CC(=O)Nc1ccc(Cl)c(C(F)(F)F)c1)C(=O)c1cn2ccccc2n1,–,?,–,–,–,35µM
CCOC(=O)c1c(C)oc2nc(C)nc(NCCc3ccc(OCC)cc3)c12,–,–,·,·,–,–
COc1ccc(NCc2ccc([N+](=O)[O-])s2)c(OC)c1,40µM,32µM,–,–,18µM,10µM
CC(=O)Nc1sc(NC(=O)c2ccc(Cl)cc2)nc1-c1cccs1,–,–,–,–,–,·
CCOC(=O)N1CCc2c(sc3nc[nH]c(=O)c23)C1,–,–,–,–,–,·
O=C(c1ccc2c(c1)N(Cc1ccc(Cl)cc1)C(=O)c1ccccc1S2=O)N1CCCCC1 (stereo not drawn),–,–,·,·,–,–

# Screening data: PubChem, National Center for Advancing Translational Sciences (NCATS)
